Here are results for 20 compounds from PubChem BioAssay.

A short description of assay [1]: antimalarial activity against Dd2 strain (AID 2302;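 active = growth inhibition above 50% at the single 2 µM test dose, taken to imply half-maximal potency below 2 µM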;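 also: 0% = DMSO untreated growth and 100% = chloroquine plus artemisinin killed control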). To be noted: P. falciparum Dd2 in RBCs, LDH growth readout, 72 h; at 2 µM; stronger effect = higher value.
Assay [2] in a line: HepG2 cytotoxicity, primary screen, cytotoxicity control for P. falciparum antimalarial project, cell-based, ATP luminescence (AID 2303;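 active = inhibition above 50%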;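 also: 0% = DMSO wells and 100% = digitonin-killed cells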). The settings on record: HepG2 viability, 24-48 h, at 10 µM, stronger effect = higher value.
Assay [3] deals with L-lactate dehydrogenase (Plasmodium falciparum (isolate CDC / Honduras)) (UniProt Q27743). The assay is described as follows: PfLDH activity inhibition – cell lysate, 3D7 strain, counter-screen for P. falciparum growth inhibition project (AID 2304).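 Also: 0% = vehicle and 100% = reference inhibitor.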 To be noted: P. falciparum 3D7 crude extract, LDH APAD/NBT absorbance; at 2 µM; stronger effect = higher value.
Assay [4] is described as follows: inhibition of 3D7 malaria parasite growth – strain 3D7 (AID 2306).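 Also: 0% = DMSO wells and 100% = chloroquine plus artemisinin control wells.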 To be noted: P. falciparum 3D7 erythrocytic growth, LDH absorbance, 72 h; at 2 µM; stronger effect = higher value.
Assay [5] deals with Calcium-dependent protein kinase 1 (Plasmodium falciparum (isolate 3D7)) (UniProt P62344). The assay is described as follows: PfCDPK1 kinase inhibitors, biochemical, TCAMS library (AID 1159585; cut-off not given, nearly all actives have IC50 up to about 0.98 µM;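 also: inhibitors leave more ATP so luminescence rises with inhibition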). The settings on record: recombinant PfCDPK1, Kinase-Glo ATP depletion luminescence.
In assay [6] the target is Plasmodium falciparum protein kinase 6 (PK6, PF3D7_1337100) (UniProt Q8IDW1). The assay is described as follows: PfPK6 kinase inhibitors, biochemical, TCAMS library (AID 1159586). The settings on record: recombinant PfPK6, Kinase-Glo ATP depletion luminescence.
Assay [7] has as its target Protein kinase 7 (PK7), Plasmodium falciparum 3D7 (PF3D7_0213400) (UniProt Q7YTF7). The assay is described as follows: inhibition of Plasmodium PK7 catalytic activity – biochemical, TCAMS antimalarial set, Kinase-Glo luminescence (AID 1159587). To be noted: recombinant PfPK7, Kinase-Glo ATP depletion luminescence.
Assay [8] has as its target Calcium-dependent protein kinase 4 (Plasmodium falciparum (isolate 3D7)) (UniProt Q8IBS5). The assay is described as follows: PfCDPK4 kinase inhibitors, biochemical, TCAMS library (AID 1159588; cut-off not given, nearly all actives have IC50 up to about 0.91 µM). The settings on record: recombinant PfCDPK4, Kinase-Glo ATP depletion luminescence.

A number with no mark means an inactive call. For some of these results: Results with a measured potency or affinity are listed apart. Activity calls are given as the source filed them. Unless noted, no rule for the calls is given here.

Chain of Calcium-dependent protein kinase 1 (Plasmodium falciparum (isolate 3D7)) (P62344 whole entry, looked up): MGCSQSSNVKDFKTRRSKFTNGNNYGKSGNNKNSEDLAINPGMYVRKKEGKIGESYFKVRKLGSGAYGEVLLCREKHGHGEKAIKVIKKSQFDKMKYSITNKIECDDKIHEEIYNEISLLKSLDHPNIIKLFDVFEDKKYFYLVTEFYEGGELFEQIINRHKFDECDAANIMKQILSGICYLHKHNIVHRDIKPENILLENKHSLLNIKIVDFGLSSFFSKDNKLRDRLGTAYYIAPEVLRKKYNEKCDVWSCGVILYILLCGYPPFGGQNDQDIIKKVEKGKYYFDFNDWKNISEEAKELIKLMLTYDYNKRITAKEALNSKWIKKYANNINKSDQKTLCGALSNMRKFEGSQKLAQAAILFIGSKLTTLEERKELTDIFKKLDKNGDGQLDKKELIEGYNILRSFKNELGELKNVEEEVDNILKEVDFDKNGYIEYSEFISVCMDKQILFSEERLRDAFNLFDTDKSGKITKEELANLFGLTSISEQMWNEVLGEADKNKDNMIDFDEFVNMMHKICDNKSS
Chain of L-lactate dehydrogenase (Plasmodium falciparum (isolate CDC / Honduras)) (Q27743 whole entry, looked up): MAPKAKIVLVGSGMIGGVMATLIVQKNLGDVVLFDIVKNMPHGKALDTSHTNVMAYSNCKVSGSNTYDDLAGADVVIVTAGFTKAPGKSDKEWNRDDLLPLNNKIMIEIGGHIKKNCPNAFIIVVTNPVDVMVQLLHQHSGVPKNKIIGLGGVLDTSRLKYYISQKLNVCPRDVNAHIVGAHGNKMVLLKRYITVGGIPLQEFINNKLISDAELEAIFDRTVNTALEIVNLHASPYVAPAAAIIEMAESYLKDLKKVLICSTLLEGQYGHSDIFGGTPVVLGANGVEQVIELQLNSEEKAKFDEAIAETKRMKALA
Chain of Calcium-dependent protein kinase 4 (Plasmodium falciparum (isolate 3D7)) (Q8IBS5 whole entry, looked up): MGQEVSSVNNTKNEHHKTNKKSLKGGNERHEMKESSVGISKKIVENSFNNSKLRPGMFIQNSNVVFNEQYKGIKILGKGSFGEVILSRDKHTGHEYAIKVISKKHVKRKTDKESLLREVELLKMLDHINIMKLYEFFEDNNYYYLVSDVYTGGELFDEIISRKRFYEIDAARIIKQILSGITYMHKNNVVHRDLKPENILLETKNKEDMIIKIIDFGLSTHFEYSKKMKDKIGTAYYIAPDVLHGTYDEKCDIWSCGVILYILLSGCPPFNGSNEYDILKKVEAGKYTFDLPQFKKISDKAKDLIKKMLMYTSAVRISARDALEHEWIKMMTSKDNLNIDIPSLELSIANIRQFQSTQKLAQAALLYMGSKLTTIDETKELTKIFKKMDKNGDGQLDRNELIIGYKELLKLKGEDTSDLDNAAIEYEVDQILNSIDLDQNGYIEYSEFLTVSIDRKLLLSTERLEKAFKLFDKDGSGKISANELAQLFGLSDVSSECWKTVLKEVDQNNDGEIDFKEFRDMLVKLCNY
Chain of Plasmodium falciparum protein kinase 6 (PK6, PF3D7_1337100) (Q8IDW1 1-305): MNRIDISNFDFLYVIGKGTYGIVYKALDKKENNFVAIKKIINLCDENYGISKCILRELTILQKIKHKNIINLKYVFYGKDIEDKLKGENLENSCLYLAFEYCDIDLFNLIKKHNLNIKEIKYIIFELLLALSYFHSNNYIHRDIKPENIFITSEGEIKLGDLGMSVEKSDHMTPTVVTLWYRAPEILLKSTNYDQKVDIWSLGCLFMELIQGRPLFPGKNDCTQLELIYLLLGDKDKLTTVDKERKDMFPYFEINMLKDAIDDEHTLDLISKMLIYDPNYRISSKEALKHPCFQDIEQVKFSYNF
Chain of Protein kinase 7 (PK7), Plasmodium falciparum 3D7 (PF3D7_0213400) (Q7YTF7 1-343): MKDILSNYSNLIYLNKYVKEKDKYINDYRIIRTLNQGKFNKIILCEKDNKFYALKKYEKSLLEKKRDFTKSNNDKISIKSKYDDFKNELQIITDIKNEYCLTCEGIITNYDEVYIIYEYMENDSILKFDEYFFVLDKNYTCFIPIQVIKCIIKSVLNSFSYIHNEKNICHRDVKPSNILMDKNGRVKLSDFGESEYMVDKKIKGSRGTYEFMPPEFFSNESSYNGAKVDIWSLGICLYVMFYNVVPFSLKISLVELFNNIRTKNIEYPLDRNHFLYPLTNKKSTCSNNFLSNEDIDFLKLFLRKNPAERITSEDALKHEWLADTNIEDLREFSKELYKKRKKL

On to `Cc1nnsc1C(=O)Nc1cccc(-c2ccc(-c3nc4ccc(C(F)(F)F)cc4[nH]3)cc2)c1`, for which the growth inhibition is 97% (active) in assay [1] and 99% (active) in assay [4]. Moreover, the results for the inhibition in assay [2] and in assay [3] were 62% (active) and 3%, respectively. Also, the outcome in assay [5], in assay [6], in assay [7] and in assay [8] was inactive.

Take `Cc1cc(N(C)C)nc(Nc2ccc(NC(=O)c3c(F)cccc3F)cc2)n1`: the growth inhibition in assay [1] was 45%; in assay [4], 94% (active). Besides, the inhibition was 50% (active) in assay [2] and -1% in assay [3]. For the same compound, the outcome in assay [5], in assay [6], in assay [7] and in assay [8] was inactive.

For `Cc1nnsc1C(=O)Nc1cccc(-c2ccc(-c3nc4ccccc4[nH]3)s2)c1`, the values for the growth inhibition in assay [1] and in assay [4] were 13% and 89% (active), respectively. Further, the values for the inhibition in assay [2] and in assay [3] were 55% (active) and -3%, respectively. Moreover, the outcome in assay [5], in assay [6], in assay [7] and in assay [8] was inactive.

On to `Fc1ccccc1C=NNc1ccnc2ccccc12`, for which the growth inhibition was 26% in assay [1] and 94% (active) in assay [4]. Besides, the inhibition was 8% in assay [2] and 0% in assay [3]. Moreover, the result in assay [5], in assay [6], in assay [7] and in assay [8] was inactive.

Turning to `CCCCCCCN1CC[C@@H](CCCc2ccnc3ccc(OCCCCN=C(N)NO)cc23)[C@@H](CC)C1`, the results for the growth inhibition in assay [1] and in assay [4] were 39% and 90% (active), respectively. For the same compound, the figures for the inhibition in assay [2] and in assay [3] were 27% and 2%, respectively. Also, the outcome in assay [5], in assay [6], in assay [7] and in assay [8] was inactive.

Turning to `COc1ccc(Cc2nc3c(n2C(C)=O)SC(c2ccc(Cl)c(Cl)c2)=NN3C(C)=O)cc1`, the growth inhibition is 22% in assay [1] and 94% (active) in assay [4]. Moreover, the inhibition in assay [2] was -2%; in assay [3] it was -6%. Moreover, the outcome in assay [5], in assay [6], in assay [7] and in assay [8] was inactive.

As to `O=C(NCc1cccc(F)c1)c1ccc(O)c(-c2cc(Cl)cc(Cl)c2)c1`, the growth inhibition in assay [1] and in assay [4] was 99% (active) each time. Besides, the inhibition was 0% in assay [2] and 1% in assay [3]. Besides, the outcome in assay [5], in assay [6], in assay [7] and in assay [8] was inactive.

For the compound `Cc1ncccc1-c1cccc2c(NC(=O)Nc3ccc4nccc(N5CCN(C)CC5)c4c3)cccc12`, the growth inhibition in assay [1] is 96% (active); in assay [4], 101% (active). The inhibition in assay [2] was 19%; in assay [3] it was -6%. For the same compound, the outcome in assay [5], in assay [6], in assay [7] and in assay [8] was inactive.

In the case of `COc1ccc(CNCCc2cccs2)cc1-c1ccc(S(=O)(=O)NCCN2CCCC2)cc1`, the growth inhibition is 30% in assay [1] and 99% (active) in assay [4]. Besides, the inhibition was 30% in assay [2] and 4% in assay [3]. For the same compound, the result in assay [5], in assay [6], in assay [7] and in assay [8] was inactive.

`COc1ccc(Nc2nc(C)cc(NC3CCCC3)n2)cc1`: the figures for the growth inhibition in assay [1] and in assay [4] were 59% (active) and 98% (active), respectively. The values for the inhibition in assay [2] and in assay [3] were 34% and 0%, respectively. In addition, the result in assay [5], in assay [6], in assay [7] and in assay [8] was inactive.

Turning to `O=C(Nc1cccc(CN2CCCN(Cc3cccc(O)c3)CC2)c1)c1ccc(-c2ccccc2)cc1`, the growth inhibition was 66% (active) in assay [1] and 101% (active) in assay [4]. Besides, the inhibition was 28% in assay [2] and 3% in assay [3]. Besides, the outcome in assay [5], in assay [6], in assay [7] and in assay [8] was inactive.

Consider `COc1cc(-c2ccc(-c3cnc(N)nc3OC)[nH]2)cc(OC)c1OC`, for which the values for the growth inhibition in assay [1] and in assay [4] were 54% (active) and 101% (active), respectively. The inhibition is -3% in assay [2] and -2% in assay [3]. Further, the result in assay [5], in assay [6], in assay [7] and in assay [8] was inactive.

For `Cc1c(CNCCCNc2cc(=O)c3ccccc3[nH]2)sc(/C=N/O)c1Br`, the growth inhibition in assay [1] was -2%; in assay [4], 82% (active). For the same compound, the inhibition in assay [2] was 0%; in assay [3], 6%. Moreover, the result in assay [5], in assay [6], in assay [7] and in assay [8] was inactive.

Regarding `Cc1cc(-c2nc3ccc(CN4CCN(C)CC4)cc3[nH]2)nn1Cc1cc(Cl)ccc1OCc1ccccc1`, the growth inhibition is 52% (active) in assay [1] and 100% (active) in assay [4]. In addition, the inhibition is 3% in assay [2] and 1% in assay [3]. The outcome in assay [5], in assay [6], in assay [7] and in assay [8] was inactive.

Take `COc1cc2c(cc1OC)CN(CCCCc1ccc(NC(=O)c3cc(Cl)cc(Cl)c3)cc1)CC2`: the values for the growth inhibition in assay [1] and in assay [4] were 4% and 95% (active), respectively. The inhibition in assay [2] is 21%; in assay [3] it was -3%. The outcome in assay [5], in assay [6], in assay [7] and in assay [8] was inactive.

With `O=c1c(Br)ccccc1Br`, the growth inhibition was 41% in assay [1] and 94% (active) in assay [4]. In addition, the inhibition in assay [2] was 98% (active); in assay [3] it was 0%. Moreover, the outcome in assay [5], in assay [6], in assay [7] and in assay [8] was inactive.

Consider `O=C(Nc1ccc([N+](=O)[O-])cc1)Nc1cc(C(F)(F)F)ccc1F`, for which the results for the growth inhibition in assay [1] and in assay [4] were 46% and 89% (active), respectively. Besides, the inhibition in assay [2] was 8%; in assay [3], -4%. The result in assay [5], in assay [6], in assay [7] and in assay [8] was inactive.

As to `Cc1cc(CNC(=O)c2ccc(-c3ccc(-c4nc5ccc(C(F)(F)F)cc5[nH]4)s3)cc2)on1`, the growth inhibition in assay [1] was 56% (active); in assay [4], 93% (active). Further, the results for the inhibition in assay [2] and in assay [3] were 15% and -1%, respectively. For the same compound, the outcome in assay [5], in assay [6], in assay [7] and in assay [8] was inactive.

In the case of `Nc1ncnc2nc(-c3ccc(F)cc3)cc(-c3ccc(NC(=O)c4ccccc4)cc3)c12`, the growth inhibition was 97% (active) in assay [1] and 100% (active) in assay [4]. For the same compound, the inhibition in assay [2] was -6%; in assay [3] it was 0%. The result in assay [5], in assay [6], in assay [7] and in assay [8] was inactive.

`Nc1c2c(nc3ccc(NC(=O)Cc4ccccc4)cc13)CCCC2`: the results for the growth inhibition in assay [1] and in assay [4] were -2% and 101% (active), respectively. Moreover, the figures for the inhibition in assay [2] and in assay [3] were 9% and 6%, respectively. The outcome in assay [5], in assay [6], in assay [7] and in assay [8] was inactive.
